Measured values as given in the supplement of paper PMC3842684.

Key:
[1] = test system: P. falciparum NF54-pfs16-GFP early (I-III) stage gametocytes; assay: relative % inhibition of viable gametocyte number; higher = more gametocytocidal; conditions: stage: early (I-III) gametocyte, incubation 72 h
Outline: (§1)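 Viable gametocytes were counted by confocal imaging as elongated GFP objects carrying MitoTracker Red signal above a cut-off, after 72 h of compound exposure (5 or 0.5 µM) at 37°C in 5% CO2 and 5% O2 and overnight staining. The NF54 pfs16-GFP gametocytes had been magnet-isolated at early (I/IIa, day 2) or late (day 8) stage and plated at 10% parasitaemia, 0.1% haematocrit in 384-well poly-D-lysine imaging plates. Relative inhibition was normalised to vehicle and positive-control wells within each plate.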

[2] = test system: P. falciparum NF54-pfs16-GFP late (IV-V) stage gametocytes; assay: as above; conditions: stage: late (IV-V) gametocyte, incubation 72 h
Outline: as §1

| SMILES | relative % inhibition ([1]; 0.5 µM) [%] | relative % inhibition ([1]; 5 µM) [%] | relative % inhibition ([2]; 0.5 µM) [%] | relative % inhibition ([2]; 5 µM) [%] |
| --- | --- | --- | --- | --- |
| CCOC(=O)c1cnc2ccc(Cl)cc2c1NCCCN(C)C | 3.83 | 74.3 | -21.7 | -1.78 |
| Cc1ccc(-c2cc(C(=O)Nc3ccc(S(=O)(=O)N4CCCCC4)cc3)[nH]n2)c(O)c1 | 18 | 51 | -1.52 | 2.43 |
| CCOC(=O)C1=C(C)N=c2sc(=Cc3ccccc3O)c(=O)n2C1c1ccc(OC)c2ccccc12 (configuration not stated) | -2.21 | 86.4 | 65.8 | 61.1 |
| CCCCCCc1cc2cc(-c3nc4ccccc4[nH]3)c(=Nc3ccccc3C)oc2cc1O | 60.1 | 100 | 35 | 52.7 |
| CCOc1cc2c(cc1OCC)C(c1cc(Cl)ccc1O)NCC2 (configuration not stated) | 13 | 102 | 19 | 26.7 |
| CCc1ccc(Nc2cc(C)c3ccc(O)cc3n2)cc1 | 1.9 | 99.6 | 16.3 | 56.6 |
| Cc1cc(Nc2ccc(C)c(Cl)c2)n2nc(C(F)(F)F)nc2n1 | -5.05 | -8.28 | 13.1 | -2.09 |
| OC(CNC1CCCC1)Cn1c2ccccc2c2ccccc21 (configuration not stated) | 15.6 | 91.7 | 24.2 | 66 |
| CCc1c(C)c(=N)c2ccccc2n1C | -1.08 | 8.52 | -17.1 | -7.51 |
| CCCCc1c(C)nc2c(OC)cccc2c1O | 12.7 | -0.633 | 35.7 | 63.9 |
| O=C(Nc1ccc(Cl)cc1C(=O)Nc1ccncc1)c1ccc(Cl)cc1Cl | 20.3 | 31.8 | -5.7 | -20.8 |
| CCOC(=O)c1c(NC(=O)c2ccccc2)sc2c(O)c(CN(CC)CC)ccc12 | 28.6 | 94.9 | 64.2 | 89.6 |
| Cc1ccc(Nc2nc(-c3ccccn3)cs2)cc1 | 69.6 | 93.5 | 95.4 | 98.4 |
| CC(C)(C)C(=O)Nc1ccc(C(=O)Nc2cccc(-c3nc4ccccc4[nH]3)c2)cc1 | 7.02 | 15.3 | 3.45 | 17.3 |
| Cc1cccc(N2C(=O)C3C(C2=O)C2(c4ccccc4)C(=O)C3(c3ccccc3)C(c3ccc4c(c3)OCO4)=C2c2ccc3c(c2)OCO3)c1 (configuration not stated) | 56.2 | 66.1 | 24.7 | 10.9 |
| CC(O)(c1ccc(Cl)cc1)C(CN1CCCCC1)c1ccccc1 (configuration not stated) | 20 | 59.1 | 14 | 22.3 |
| c1ccc(Cn2c(N=Nc3c(Nc4ccccc4)ccc4ccccc34)nc3ccccc32)cc1 | 62.1 | 106 | 102 | 100 |

| SMILES | relative % inhibition ([1]; 0.5 µM) [%] | relative % inhibition ([1]; 5 µM) [%] | relative % inhibition ([2]; 0.5 µM) [%] | relative % inhibition ([2]; 5 µM) [%] |
| --- | --- | --- | --- | --- |
| Cc1ccc2cc3c(N)c4c(C)ccc(C)c4nc3nc2c1 | 4.09 | 91 | 8.68 | 50.1 |
| COc1ccc(C)c2sc(N(Cc3cccnc3)C(=O)c3ccc(C#N)cc3)nc12 | 11.9 | 35.9 | -23.5 | 7.81 |
| Cc1c(C)n(CC(O)CNC2CCCCC2C)c2ccccc12 (configuration not stated) | 41.6 | 98.7 | 34.2 | 54.5 |
| O=C(O)C1Cc2c([nH]c3ccccc23)C(c2ccc(Cl)cc2Cl)N1 (configuration not stated) | -10.4 | -20.9 | 6.2 | 1.16 |
| Cc1ccc(S(=O)(=O)c2c(COC(=O)c3cccc(C)c3)c(-c3ccccc3)nn2C)cc1 | -3.57 | 37.5 | 18.5 | 20.4 |
| CSc1ccccc1C(=O)Nc1nc(-c2ccccn2)cs1 | 27.3 | 92.9 | 19.1 | 96.9 |
| CCCOCc1cc(CN2CCN(c3cccc(Cl)c3)CC2)c(O)c2ncccc12 | 14 | 91.3 | -7.95 | 102 |
| COc1ccc(CCn2c(=N)c(C(=O)NCc3cccnc3)cc3c(=O)n4cccc(C)c4nc32)cc1 | 45.1 | 70.9 | -7.36 | 11.2 |
| CCN(CC)c1cc(C)c2cc(NC(=O)c3cccc(OC)c3)ccc2n1 | 15.1 | 16.1 | -0.167 | 86.7 |
| CCOC(=O)c1ccc2nc(-c3ccccc3)cc(O)c2c1 | 2.53 | 2.35 | 50.6 | 102 |
| O=c1nc(C=Cc2ccc(Cl)cc2)oc2ccccc12 | 10.5 | -14.5 | 7.96 | 19.3 |
| O=C(NC1CCN(Cc2ccccc2)CC1)c1cc(-c2ccncc2)nc2ccc(Cl)cc12 | 17.7 | 64.3 | -28.1 | -1.38 |
| Nc1nc(Nc2cccc(F)c2)nc2ccccc12 | 5.49 | -3.66 | 15.1 | 2.78 |
| COc1ccc(C2N(C)c3ccccc3N2C)cc1 | 24.6 | 30.9 | 17.9 | -2.47 |
| CC1(c2ccccc2)Nc2ccccc2-c2nc3ccccc3n21 (configuration not stated) | 1.27 | 32.3 | 46.2 | 46.6 |
| O=C(Nc1ccc(-c2nc3ccccc3[nH]2)cc1)c1ccc(Cl)c(Cl)c1 | 14.9 | -3.57 | 0.0958 | -12 |
